Measurements: the supplement of paper PMC10849652
About 7,900 targets were measured; listed, in parts, are those with a hit and a random draw of the rest. About 0.6% of all pairs of compound and target were hits.

How the values were obtained:
Assay in all cases: log2 fold change, soluble protein after heating vs DMSO (PISA); higher = thermal stabilisation; K562 cells, 10 uM, 30 min; active = over 0.2 and 3.5 SD of the protein, either way, in both replicates (recomputed)
erlotinib = compound: C#Cc1cccc(Nc2ncnc3cc(OCCOC)c(OCCOC)cc23)c1 [erlotinib]
Outline: (§1)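 K562 cells at 2×10^6 cells/mL were given 10 μM compound for 30 min. Aliquots then went through 3 min of heating across 48°C-58°C, were pooled, and were extracted in PBS with 0.5% NP-40 at 4°C, and the supernatant after 21,000xg for 90 min was quantified by TMTpro 16plex LC-MS/MS with channel sums equalised. Thermal stability relative to control samples, from duplicates, is given as log2 fold change.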

[1] = compound: C/C(=N\NC(=O)C1=CC(=CC=C1)S(=O)(=O)N2CCOCC2)/C3=C(C=CC(=C3)Cl)O
Outline: as §1

[2] = compound: C1=CC(=C(C=C1Cl)C2=NC3=NC=CN=C3C(=N2)NC4=CC=NC=C4)F
Outline: as §1

[3] = compound: C1=CC(=CC=C1C2=NC3=C(N2)C=C(C=C3)C(=O)N)OC4=CC=C(C=C4)Cl
Outline: as §1

[4] = compound: C1=CC2=C(C=CC(=C2)/C=C\3/C(=O)NC(=NCC4=CC=CS4)S3)N=C1
Outline: as §1

[5] = compound: C1=CC2=NC=CN=C2C=C1/C=C/3\C(=O)NC(=O)S3
Outline: as §1

[6] = compound: C1=CC=C(C=C1)C2=NC(=C(N2)C3=CC=NC=C3)C4=CC(=C(C=C4)Cl)O
Outline: as §1

[7] = compound: C1=CC=C2C(=C1)C3=NNC4=CC=CC(=C43)C2=O
Outline: as §1

[8] = compound: C1CCN(C1)C(=O)NC2=CC=CC(=C2)NC3=NC=C(C(=N3)NCCC4=CN=CN4)Br
Outline: as §1

[9] = compound: C1CN(CCC1(CC2=CC=C(C=C2)Cl)N)C3=NC=NC4=C3C=CN4
Outline: as §1

Measured: log2 fold change

EHD2 (UniProt Q9NZN4)
Sequence of UniProt Q9NZN4 (Q9NZN4 whole entry, looked up): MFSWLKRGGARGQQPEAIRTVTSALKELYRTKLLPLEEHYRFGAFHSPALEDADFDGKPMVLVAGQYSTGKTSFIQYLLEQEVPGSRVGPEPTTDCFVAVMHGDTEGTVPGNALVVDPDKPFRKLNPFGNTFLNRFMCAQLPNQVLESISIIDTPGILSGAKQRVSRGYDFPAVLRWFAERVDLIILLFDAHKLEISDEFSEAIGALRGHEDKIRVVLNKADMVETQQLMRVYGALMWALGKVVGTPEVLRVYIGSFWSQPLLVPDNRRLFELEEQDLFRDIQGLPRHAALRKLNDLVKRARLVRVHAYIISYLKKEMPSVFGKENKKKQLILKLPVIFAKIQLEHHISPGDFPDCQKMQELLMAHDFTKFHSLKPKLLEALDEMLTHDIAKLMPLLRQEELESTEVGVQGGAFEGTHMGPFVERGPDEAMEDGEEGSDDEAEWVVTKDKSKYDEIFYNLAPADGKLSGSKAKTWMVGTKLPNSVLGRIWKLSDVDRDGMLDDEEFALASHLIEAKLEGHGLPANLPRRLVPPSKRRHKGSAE
inactive: erlotinib -0.044 | [1] 0.025 | [2] 0.013 | [3] -0.077 | [4] 0.007 | [5] -0.01 | [6] -0.003 | [7] 0.01 | [8] -0.008 | [9] 0.041

EIF2S3 (UniProt P41091)
inactive: erlotinib -0.028 | [1] -0.041 | [2] -0.18 | [3] -0.004 | [4] -0.023 | [5] -0.006 | [6] -0.037 | [7] 0.015 | [8] -0.023 | [9] -0.06

EEF1AKNMT (UniProt Q8N6R0)
Sequence of UniProt Q8N6R0 (Q8N6R0 whole entry, looked up): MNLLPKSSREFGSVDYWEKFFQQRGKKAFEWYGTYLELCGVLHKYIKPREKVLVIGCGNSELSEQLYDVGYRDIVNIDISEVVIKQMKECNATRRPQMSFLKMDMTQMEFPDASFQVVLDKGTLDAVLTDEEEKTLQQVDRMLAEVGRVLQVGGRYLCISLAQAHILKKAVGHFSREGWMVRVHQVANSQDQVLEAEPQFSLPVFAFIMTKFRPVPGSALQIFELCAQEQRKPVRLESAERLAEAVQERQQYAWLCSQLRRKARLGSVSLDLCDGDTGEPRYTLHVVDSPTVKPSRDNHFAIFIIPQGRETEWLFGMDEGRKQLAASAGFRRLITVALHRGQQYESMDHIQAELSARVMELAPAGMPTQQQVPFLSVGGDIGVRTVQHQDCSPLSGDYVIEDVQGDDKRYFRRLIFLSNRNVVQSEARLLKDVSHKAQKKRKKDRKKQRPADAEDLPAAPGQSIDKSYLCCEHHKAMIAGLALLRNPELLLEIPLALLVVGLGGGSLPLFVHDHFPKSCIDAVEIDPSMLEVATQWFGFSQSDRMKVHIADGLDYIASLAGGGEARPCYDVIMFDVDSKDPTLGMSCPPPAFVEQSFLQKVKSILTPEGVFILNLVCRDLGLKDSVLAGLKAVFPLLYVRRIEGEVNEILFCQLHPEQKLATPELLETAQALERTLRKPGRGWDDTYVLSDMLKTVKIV
inactive: erlotinib 0.063 | [1] 0.15 | [2] 0.008 | [3] -0.022 | [4] 0.114 | [5] 0.013 | [6] 0.091 | [7] 0.058 | [8] 0.023 | [9] -0.061

FAAP100 (UniProt Q0VG06)
inactive: erlotinib 0.003 | [1] 0.019 | [2] 0.246 | [3] 0.037 | [4] 0.052 | [5] 0.17 | [6] -0.024 | [7] 0.023 | [8] -0.122 | [9] 0.004

CTSB (UniProt P07858)
inactive: erlotinib 0.021 | [1] -0.037 | [2] 0.026 | [3] 0.003 | [4] 0.038 | [5] 0.016 | [6] 0.009 | [7] -0.017 | [8] 0.007 | [9] 0.04

EXOC2 (UniProt Q96KP1)
inactive: erlotinib 0.07 | [1] 0.083 | [2] -0.027 | [3] -0.045 | [4] 0.05 | [5] 0.006 | [6] -0.013 | [7] 0.054 | [8] -0.014 | [9] -0.119

DBN1 isoform 3 (UniProt Q16643)
inactive: erlotinib -0.095 | [1] -0.047 | [2] -0.028 | [3] 0.039 | [4] -0.074 | [5] 0.02 | [6] 0.021 | [7] -0.029 | [8] 0.089 | [9] 0.041

DAG1 (UniProt Q14118)
inactive: erlotinib 0.055 | [1] 0.067 | [2] -0.043 | [3] 0 | [4] -0.038 | [5] -0.037 | [6] -0.154 | [7] -0.06 | [8] -0.009 | [9] 0.035

DNTTIP2 (UniProt Q5QJE6)
Sequence of UniProt Q5QJE6 (Q5QJE6 whole entry, looked up): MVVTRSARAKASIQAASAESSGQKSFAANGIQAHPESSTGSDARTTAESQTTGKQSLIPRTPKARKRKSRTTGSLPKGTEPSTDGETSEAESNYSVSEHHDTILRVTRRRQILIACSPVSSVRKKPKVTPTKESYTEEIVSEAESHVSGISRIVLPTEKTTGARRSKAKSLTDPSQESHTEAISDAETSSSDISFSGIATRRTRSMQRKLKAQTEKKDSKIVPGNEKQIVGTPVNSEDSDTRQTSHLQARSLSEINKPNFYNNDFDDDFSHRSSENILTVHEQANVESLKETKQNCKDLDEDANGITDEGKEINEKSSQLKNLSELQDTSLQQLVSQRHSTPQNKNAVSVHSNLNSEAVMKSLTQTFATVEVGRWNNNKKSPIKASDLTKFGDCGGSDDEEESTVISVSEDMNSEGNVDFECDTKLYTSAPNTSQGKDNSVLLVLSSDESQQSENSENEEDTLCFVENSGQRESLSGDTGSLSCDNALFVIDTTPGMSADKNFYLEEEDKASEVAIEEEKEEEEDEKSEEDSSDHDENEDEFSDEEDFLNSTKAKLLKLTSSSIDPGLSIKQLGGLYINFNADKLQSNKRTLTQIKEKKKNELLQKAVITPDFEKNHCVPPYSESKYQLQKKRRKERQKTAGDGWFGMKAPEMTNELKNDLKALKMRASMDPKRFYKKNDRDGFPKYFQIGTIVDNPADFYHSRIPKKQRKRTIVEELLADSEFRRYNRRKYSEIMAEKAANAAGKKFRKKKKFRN
inactive: erlotinib -0.111 | [1] -0.186 | [2] -0.242 | [3] 0.038 | [4] 0.005 | [5] -0.043 | [6] -0.069 | [7] -0.269 | [8] -0.004 | [9] -0.111

EIF4A1 (UniProt P60842)
inactive: erlotinib 0.036 | [1] 0.049 | [2] 0.047 | [3] -0.023 | [4] 0.016 | [5] -0.021 | [6] 0.007 | [7] 0.035 | [8] -0.039 | [9] 0.054

FAM50A (UniProt Q14320)
inactive: erlotinib 0.015 | [1] 0.051 | [2] 0.054 | [3] -0.017 | [4] -0.009 | [5] 0.062 | [6] -0.019 | [7] -0.001 | [8] -0.026 | [9] -0.065

DCTN1 isoform 4 (UniProt Q14203)
Sequence of UniProt Q14203 (Q14203 whole entry, looked up): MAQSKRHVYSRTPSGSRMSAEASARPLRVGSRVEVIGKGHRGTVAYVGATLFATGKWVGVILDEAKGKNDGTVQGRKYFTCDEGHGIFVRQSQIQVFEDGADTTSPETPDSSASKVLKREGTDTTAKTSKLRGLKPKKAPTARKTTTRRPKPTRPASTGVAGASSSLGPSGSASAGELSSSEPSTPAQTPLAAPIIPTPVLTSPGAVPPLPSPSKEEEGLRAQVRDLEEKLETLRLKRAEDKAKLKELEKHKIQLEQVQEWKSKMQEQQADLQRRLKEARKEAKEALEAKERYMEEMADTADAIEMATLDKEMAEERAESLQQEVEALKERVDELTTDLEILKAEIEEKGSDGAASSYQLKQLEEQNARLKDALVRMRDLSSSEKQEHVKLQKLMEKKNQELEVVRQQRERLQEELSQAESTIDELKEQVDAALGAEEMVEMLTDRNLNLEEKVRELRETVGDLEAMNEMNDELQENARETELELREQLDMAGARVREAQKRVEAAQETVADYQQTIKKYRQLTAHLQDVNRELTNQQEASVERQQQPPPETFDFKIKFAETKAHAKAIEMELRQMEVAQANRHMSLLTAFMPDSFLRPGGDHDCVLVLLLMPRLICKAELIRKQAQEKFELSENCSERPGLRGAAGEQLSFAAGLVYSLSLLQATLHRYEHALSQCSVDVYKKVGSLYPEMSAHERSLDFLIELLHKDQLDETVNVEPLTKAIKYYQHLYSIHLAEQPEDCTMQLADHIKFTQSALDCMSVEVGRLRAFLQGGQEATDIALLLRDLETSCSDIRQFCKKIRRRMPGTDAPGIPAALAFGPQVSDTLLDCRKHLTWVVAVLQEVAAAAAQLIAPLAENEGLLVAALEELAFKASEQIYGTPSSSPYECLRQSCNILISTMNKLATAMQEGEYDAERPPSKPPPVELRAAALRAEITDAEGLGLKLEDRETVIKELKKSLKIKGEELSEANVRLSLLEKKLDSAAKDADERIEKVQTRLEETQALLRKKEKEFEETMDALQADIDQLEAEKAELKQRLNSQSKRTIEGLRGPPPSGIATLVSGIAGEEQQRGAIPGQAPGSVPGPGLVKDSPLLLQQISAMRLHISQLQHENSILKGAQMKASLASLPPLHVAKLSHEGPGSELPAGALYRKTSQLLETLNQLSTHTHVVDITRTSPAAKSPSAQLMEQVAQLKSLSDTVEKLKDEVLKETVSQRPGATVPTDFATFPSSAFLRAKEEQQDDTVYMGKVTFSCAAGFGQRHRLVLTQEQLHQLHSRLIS
inactive: erlotinib 0.04 | [1] 0.031 | [2] -0.053 | [3] -0.033 | [4] 0.037 | [5] -0.009 | [6] -0.023 | [7] 0.05 | [8] 0.046 | [9] -0.072

ELOVL1 (UniProt Q9BW60)
Sequence of UniProt Q9BW60 (Q9BW60 whole entry, looked up): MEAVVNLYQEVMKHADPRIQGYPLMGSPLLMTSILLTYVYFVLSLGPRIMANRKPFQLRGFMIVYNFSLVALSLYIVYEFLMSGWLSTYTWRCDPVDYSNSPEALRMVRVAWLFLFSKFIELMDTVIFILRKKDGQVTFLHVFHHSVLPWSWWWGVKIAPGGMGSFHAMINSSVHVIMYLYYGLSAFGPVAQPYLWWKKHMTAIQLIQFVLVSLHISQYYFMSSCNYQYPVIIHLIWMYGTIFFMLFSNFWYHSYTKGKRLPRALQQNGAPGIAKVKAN
inactive: erlotinib -0.022 | [1] 0.019 | [2] -0.01 | [3] -0.059 | [4] 0.036 | [5] 0.011 | [6] 0.069 | [7] -0.11 | [8] -0.124 | [9] 0.014

DUS3L (UniProt Q96G46)
inactive: erlotinib -0.073 | [1] 0.025 | [2] 0.118 | [3] 0.059 | [4] 0.016 | [5] 0.037 | [6] 0.042 | [7] -0.001 | [8] -0.043 | [9] 0.078

DLD (UniProt P09622)
Sequence of UniProt P09622 (P09622 whole entry, looked up): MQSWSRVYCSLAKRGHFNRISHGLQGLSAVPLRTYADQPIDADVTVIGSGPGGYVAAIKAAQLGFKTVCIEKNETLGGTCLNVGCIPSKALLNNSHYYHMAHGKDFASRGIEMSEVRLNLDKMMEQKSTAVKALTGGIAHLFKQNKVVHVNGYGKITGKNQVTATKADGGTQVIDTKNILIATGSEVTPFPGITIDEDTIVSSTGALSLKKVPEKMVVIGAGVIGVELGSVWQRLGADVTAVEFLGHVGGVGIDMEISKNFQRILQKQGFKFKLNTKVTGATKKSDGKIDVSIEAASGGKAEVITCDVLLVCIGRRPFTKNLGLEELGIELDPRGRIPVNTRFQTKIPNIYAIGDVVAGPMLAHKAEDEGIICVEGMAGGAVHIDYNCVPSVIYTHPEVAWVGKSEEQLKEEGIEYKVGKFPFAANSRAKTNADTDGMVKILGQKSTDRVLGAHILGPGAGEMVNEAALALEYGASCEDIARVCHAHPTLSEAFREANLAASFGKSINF
inactive: erlotinib 0.001 | [1] -0.018 | [2] 0.044 | [3] -0.083 | [4] -0.007 | [5] -0.018 | [6] 0.032 | [7] -0.018 | [8] 0.031 | [9] 0.054

EXOC4 (UniProt Q96A65)
inactive: erlotinib 0.131 | [1] 0.159 | [2] 0.044 | [3] -0.071 | [4] 0.09 | [5] 0.033 | [6] -0.036 | [7] -0.018 | [8] -0.02 | [9] -0.083

EXOC6 (UniProt Q8TAG9)
Sequence of UniProt Q8TAG9 (Q8TAG9 whole entry, looked up): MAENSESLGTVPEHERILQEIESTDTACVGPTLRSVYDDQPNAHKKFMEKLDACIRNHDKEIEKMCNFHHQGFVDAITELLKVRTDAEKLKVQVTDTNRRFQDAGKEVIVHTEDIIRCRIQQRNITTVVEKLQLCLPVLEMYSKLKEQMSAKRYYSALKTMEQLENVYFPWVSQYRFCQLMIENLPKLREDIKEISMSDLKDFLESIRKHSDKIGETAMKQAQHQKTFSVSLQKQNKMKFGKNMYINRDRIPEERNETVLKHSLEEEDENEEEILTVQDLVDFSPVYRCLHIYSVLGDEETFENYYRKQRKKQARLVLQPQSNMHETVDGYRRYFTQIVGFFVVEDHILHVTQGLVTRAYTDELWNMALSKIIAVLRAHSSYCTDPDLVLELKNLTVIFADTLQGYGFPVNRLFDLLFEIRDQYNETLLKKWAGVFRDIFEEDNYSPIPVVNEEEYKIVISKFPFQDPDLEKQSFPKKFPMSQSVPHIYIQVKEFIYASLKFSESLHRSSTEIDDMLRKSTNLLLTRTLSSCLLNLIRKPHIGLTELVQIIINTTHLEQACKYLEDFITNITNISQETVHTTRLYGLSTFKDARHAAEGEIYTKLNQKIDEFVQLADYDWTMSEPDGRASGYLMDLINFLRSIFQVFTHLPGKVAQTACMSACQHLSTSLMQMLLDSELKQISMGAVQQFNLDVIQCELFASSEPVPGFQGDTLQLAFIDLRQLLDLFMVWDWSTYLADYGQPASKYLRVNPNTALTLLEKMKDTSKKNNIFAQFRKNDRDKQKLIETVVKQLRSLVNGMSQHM
inactive: erlotinib 0.073 | [1] 0.127 | [2] 0.006 | [3] -0.025 | [4] 0.096 | [5] 0.076 | [6] 0.069 | [7] 0.003 | [8] -0.045 | [9] -0.042
